TROY NFkB inh: TROY signaling inhibition; Q293 LMP1-TROYcd NF-kB luciferase reporter, 4 h; inhibition, % at 10 µM; 360,000 compounds, 0.98% hits; AID 1347056;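 active means compounds whose plate-normalised and pattern-corrected inhibition of the luciferase reporter signal at the single screening dose is 50% or more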
TWEAK Fn14 block: blocks TWEAK-Fn14 interaction in a reporter cell assay. TWEAK-stimulated Fn14 reporter cells, luciferase luminescence, 8 h. inhibition, % at 10 µM. 360,000 compounds, 2% hits. AID 1159606; in the data active means inhibition above about 50%
HIF-2a block: HIF-2a inhibition. 786-0 RCC cells HIF-2a reporter, luciferase luminescence, overnight. inhibition, % at 18.8 µM. 360,000 compounds, 0.72% hits. AID 624352;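 active means inhibition of the luminescence signal of 40% or more relative to plate controls, in a single-dose primary screen at 18.75 µM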
Peg3 promoter: inhibitors of Peg3 promoter; inhibition, % at 20 µM; HeLa PEG-Prom luciferase reporter, luminescence, overnight; 360,000 compounds, 1.7% hits;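 active means inhibition of at least 50% at 20 µM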
CF NFkB block: cystic fibrosis NF-kB activation inhibition; KKLEB NF-kB-GFP reporter, PAF-induced, GFP fluorescence overnight; AID 588850; 360,000 compounds, 0.86% hits; inhibition, % at 5 µM;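 active means at least 50% inhibition at 5 µM, scaled per plate between neutral and stimulator controls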;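 further: PAF is a Pseudomonas aeruginosa culture filtrate used as stimulus; plate controls were PAF-stimulated DMSO wells for no effect and unstimulated DMSO wells for full effect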
KKLEB cytotox: counter-screen for CF NF-kB inhibitors: cytotoxicity | activity change (cytotoxicity), % at 5 µM | 360,000 compounds, 0.36% hits | KKLEB CF airway cells viability, ATPlite luminescence, overnight; active compounds read low; cells stimulated with P. aeruginosa culture filtrate;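 active means corrected activity change at or below -50% at 5 µM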
* hit, by the source's call. A selection: hits, their analogues and other compounds. The true share with any hit is near 4%.

Screening COc1ccccc1OCc1cc(-c2ccccc2)no1 returned TROY NFkB inh -76.2, TWEAK Fn14 block -32.2, HIF-2a block -316.5, Peg3 promoter -311.6, CF NFkB block 19.9 and KKLEB cytotox 6.9.
For O=C(Nc1ccccc1N1CCOCC1)c1ccc(Cl)nc1 the results were TROY NFkB inh -24.6, TWEAK Fn14 block -16.4, HIF-2a block 16.1, Peg3 promoter -1.1, CF NFkB block 23.1 and KKLEB cytotox -4.5.
c1cc2c(cc1-c1[nH]ncc1CN1CC3C[C@@H]4CC1C[C@H](C3)C4)OCO2 was read as TROY NFkB inh -2.9, TWEAK Fn14 block 1.3, HIF-2a block 10.4, Peg3 promoter 15.8, CF NFkB block 3.2 and KKLEB cytotox -3.8.
CN1C(=O)c2ccccc2C(C(=O)O)C1c1cccc([N+](=O)[O-])c1 (stereo not given) was read as TROY NFkB inh 2.1, TWEAK Fn14 block -7.4, HIF-2a block 8.1, Peg3 promoter -2.9, CF NFkB block 2.6 and KKLEB cytotox 0.6.
`O=C(Nc1ccccc1Cl)c1cc(S(=O)(=O)N2CCCC(C(=O)O)C2)ccc1F` (stereo not given) gave TROY NFkB inh 5.6, TWEAK Fn14 block 88.0*, HIF-2a block 12.1, Peg3 promoter 4.0, CF NFkB block 0.5 and KKLEB cytotox -7.0.
`O=C(COc1ccc(Br)cc1Br)NC(=S)N1CCCc2ccccc21` gave TROY NFkB inh 43.2, TWEAK Fn14 block 63.5*, HIF-2a block -43.9, Peg3 promoter -32.3, CF NFkB block 6.0 and KKLEB cytotox -10.2.
`C[C@]12C=CC(=O)C=C1CC[C@@H]1[C@@H]2[C@@H](O)C[C@@]2(C)[C@H]1CC[C@]2(O)C(=O)CO` gave TROY NFkB inh 26.5, TWEAK Fn14 block -6.6, HIF-2a block 23.7, Peg3 promoter 6.8, CF NFkB block 73.4* and KKLEB cytotox 26.5.
`CCOc1ccc(C(C(=O)NCC2CCCO2)N(C(=O)c2snc(C(N)=O)c2N)c2ccccc2F)cc1` (stereo not given) gave TROY NFkB inh 15.1, TWEAK Fn14 block 57.1*, HIF-2a block 13.5, Peg3 promoter 23.4, CF NFkB block 6.1 and KKLEB cytotox -9.5.
Screening CC(C)(C)c1ccc(C(=O)NC(=S)Nc2sc3c(c2C#N)CCC3)cc1 returned TROY NFkB inh 19.3, TWEAK Fn14 block -48.7, HIF-2a block -63.8, Peg3 promoter -8.6, CF NFkB block -18.7 and KKLEB cytotox -0.9.
Screening CC(C)c1ccc(NC(=O)COC(=O)c2c[nH]c(=O)[nH]c2=O)cc1 returned TROY NFkB inh -9.5, TWEAK Fn14 block -4.8, HIF-2a block -26.6, Peg3 promoter -23.2, CF NFkB block 20.8 and KKLEB cytotox -22.6.
O=C(CNc1ccccc1F)Nc1cc(S(=O)(=O)N2CCCCC2)ccc1Cl was read as TROY NFkB inh 17.6, TWEAK Fn14 block -9.2, HIF-2a block 14.2, Peg3 promoter 26.3, CF NFkB block 0.9 and KKLEB cytotox -10.7.
Fc1ccc(NC(=S)NNc2ncc(C(F)(F)F)cc2Cl)c(F)c1 was read as TROY NFkB inh 60.6*, TWEAK Fn14 block 29.0, HIF-2a block 33.9, Peg3 promoter 38.4, CF NFkB block 40.0 and KKLEB cytotox -8.0.
Screening N#Cc1cc2c(=O)n3ccccc3nc2n(CCCN2CCOCC2)c1=O returned TROY NFkB inh -8.8, TWEAK Fn14 block -4.5, HIF-2a block -3.8, Peg3 promoter -6.2, CF NFkB block -18.2 and KKLEB cytotox 2.2.
O=C(N/N=C/c1cccc2ccccc12)c1cccs1 was read as TROY NFkB inh -76.4, TWEAK Fn14 block -24.5, HIF-2a block -329.2, Peg3 promoter -286.1, CF NFkB block -20.9 and KKLEB cytotox -1.7.
Screening COc1ccc(-c2cc3nc(NCc4ccc(NC(C)=O)cc4)n(C)c(=O)c3s2)cc1OC returned TROY NFkB inh 18.9, TWEAK Fn14 block -38.2, HIF-2a block -3.7, Peg3 promoter -3.2, CF NFkB block -2.7 and KKLEB cytotox -1.1.
`Cc1onc(-c2ccc3c(c2)OCO3)c1-c1ccc2[nH]ccc2c1` gave TROY NFkB inh 21.2, TWEAK Fn14 block 61.5*, HIF-2a block 25.3, Peg3 promoter 31.5, CF NFkB block 33.1 and KKLEB cytotox -2.1.
For COc1cccc2sc(Nc3nc(-c4ccccn4)cs3)nc12 the results were TROY NFkB inh -21.6, TWEAK Fn14 block 103.9*, HIF-2a block -299.2, Peg3 promoter -16.6, CF NFkB block -75.8 and KKLEB cytotox 14.0.
For O=C(O)CCC(=O)Nc1ccc(C(=O)OC2CCCCC2)cc1 the results were TROY NFkB inh -5.5, TWEAK Fn14 block 42.2, HIF-2a block 52.5*, Peg3 promoter 9.3, CF NFkB block 3.1 and KKLEB cytotox 12.9.
`N#CC(C#N)=NNc1ccc(S(=O)(=O)N2CCCC2)cc1` gave TROY NFkB inh 54.6*, TWEAK Fn14 block 51.0*, HIF-2a block 14.5, Peg3 promoter 8.2, CF NFkB block 29.5 and KKLEB cytotox 4.3.
For Cc1ccc(Oc2cc([N+](=O)[O-])cc3c2C(=O)Nc2ccccc2O3)cc1 the results were TROY NFkB inh 5.9, TWEAK Fn14 block 56.1*, HIF-2a block -9.6, Peg3 promoter -10.0, CF NFkB block 18.9 and KKLEB cytotox -10.8.
COc1ccc(-n2c(O)c(C=Nc3ccccc3)c3ccccc3c2=O)cc1OC was read as TROY NFkB inh -4.8, TWEAK Fn14 block -25.1, HIF-2a block 3.5, Peg3 promoter 4.5, CF NFkB block -11.1 and KKLEB cytotox 7.4.
Screening CCOc1ccc2nc(COC(=O)c3cccs3)c(C(=O)c3ccccc3)[n+]([O-])c2c1 returned TROY NFkB inh 40.6, TWEAK Fn14 block 34.0, HIF-2a block -54.1, Peg3 promoter -42.4, CF NFkB block 13.6 and KKLEB cytotox 0.7.
Screening CC(C)(C)c1ccc(C(=O)NCCN2CCOCC2)cc1 returned TROY NFkB inh -6.7, TWEAK Fn14 block -2.5, HIF-2a block -23.2, Peg3 promoter -15.1, CF NFkB block 4.6 and KKLEB cytotox -2.8.
For CN(C)CCCNc1nc2cc(-c3ccccc3)sc2c(=O)n1C the results were TROY NFkB inh -16.2, TWEAK Fn14 block -2.8, HIF-2a block -69.5, Peg3 promoter -14.2, CF NFkB block 3.1 and KKLEB cytotox -13.1.
COc1cc(/C=C2/SC(=S)N(CCC(=O)N3CCN(C)CC3)C2=O)cc(OC)c1OC was read as TROY NFkB inh 14.3, TWEAK Fn14 block 6.9, HIF-2a block -12.5, Peg3 promoter 53.0*, CF NFkB block 8.9 and KKLEB cytotox -2.7.
CC1(C)CC(NC(=O)c2ccc(F)cc2)CC(C)(C)N1 was read as TROY NFkB inh -0.9, TWEAK Fn14 block 3.5, HIF-2a block 6.5, Peg3 promoter -2.8, CF NFkB block -18.2 and KKLEB cytotox 2.4.
For NC(=O)COc1ccc(C2c3c(oc4ccccc4c3=O)C(=O)N2CC2CCCO2)cc1 (stereo not given) the results were TROY NFkB inh -8.0, TWEAK Fn14 block 9.8, HIF-2a block -14.2, Peg3 promoter -27.4, CF NFkB block 8.4 and KKLEB cytotox -1.1.
`CCOC(=O)c1cc2c(=Cc3ccc(N(C)C)cc3)c3ccccc3n2[n+]1C` gave TROY NFkB inh 27.3, TWEAK Fn14 block 6.8, HIF-2a block -52.2, Peg3 promoter 46.9, CF NFkB block -20.8 and KKLEB cytotox -8.2.

High-throughput results (PubChem)
